Rab9 prom act: activators of Rab9 promoter; Huh7 Rab9 promoter-luciferase reporter, luminescence, 24 h; Potency, µM (titrated, usually from 9.22 µM), most hits filed as activators; 320,000 compounds, 2.8% hits; AID 485297; further: nearly all actives have a fitted effect of over 60% in size
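Measured in stably transfected Huh7 cells bearing a Rab9 promoter–luciferase construct: 24 h compound treatment at 37 °C, followed by luminescence detection.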
SMN2 splice enh: enhancers of SMN2 splice variant expression | HEK293 SMN2-luciferase splicing reporter, luminescence, 30-36 h | Potency, µM (top dose mostly 46.1 µM), hits mostly activators | 210,000 compounds, 2.8% hits; further: nearly all actives have a fitted effect of over 55% in size
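HEK293 cells carry an SMN2 minigene-luciferase reporter in which exon 7 inclusion puts luciferase in frame. Cells were seeded at 2000 cells/well, attached for 10-12 hours, then exposed to compounds for 30-36 hours at 37C before ONE-Glo luminescence.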
KinaseGlo FLuc: blocks Kinase-Glo luciferase, a counter-screen artifact; Q27757; Kinase-Glo luciferase, ATP luminescence, 8 min; Potency, µM (highest dose often 38.3 µM), most hits filed as inhibitors; 200,000 compounds, 0.28% hits; further: nearly all actives have a fitted effect of over 60% in size
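Inhibition of Kinase-Glo luciferase light generation was assessed at 10 uM ATP in pH 7.2 imidazole buffer, with luminescence measured after eight minutes at ambient temperature.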
FLuc counter: firefly luciferase modulation, counter-screen for miR-21 project. P08659. AID 588342. Potency, µM (series often up to 57.5 µM), actives largely listed as inhibitors. 360,000 compounds, 6.9% hits. purified FLuc, Km substrates, luminescence inhibition; further: nearly all actives have a fitted effect of over 55% in size
Target sequence (P08659 whole entry, looked up): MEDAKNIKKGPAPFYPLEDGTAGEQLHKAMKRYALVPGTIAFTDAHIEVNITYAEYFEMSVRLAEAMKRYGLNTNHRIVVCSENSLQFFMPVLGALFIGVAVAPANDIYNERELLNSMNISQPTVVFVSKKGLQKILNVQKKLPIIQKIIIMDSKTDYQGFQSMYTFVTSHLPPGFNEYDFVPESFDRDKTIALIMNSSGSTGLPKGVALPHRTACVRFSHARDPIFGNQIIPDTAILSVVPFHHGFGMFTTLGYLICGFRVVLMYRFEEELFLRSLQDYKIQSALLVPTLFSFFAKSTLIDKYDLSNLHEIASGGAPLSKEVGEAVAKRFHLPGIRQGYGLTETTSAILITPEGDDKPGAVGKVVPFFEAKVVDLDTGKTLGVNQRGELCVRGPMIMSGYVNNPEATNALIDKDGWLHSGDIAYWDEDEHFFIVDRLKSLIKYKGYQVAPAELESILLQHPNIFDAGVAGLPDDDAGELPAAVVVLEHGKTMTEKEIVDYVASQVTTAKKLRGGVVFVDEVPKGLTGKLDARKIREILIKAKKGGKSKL
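Purified P. pyralis luciferase (10nM final) with 10uM D-luciferin and 10uM ATP (Km levels) in 50mM Tris acetate pH 7.5, 10mM Mg acetate, 0.01% Tween-20, 0.05% BSA; qHTS 6-point titration, ~60 µM downward; luminescence read.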
NPC1 promoter act: NPC1 promoter activation. Huh7 NPC1 promoter luciferase reporter, 24 h. Potency, µM (doses to about 9.22 µM), most hits filed as activators. 320,000 compounds, 2.4% hits. AID 485313; further: nearly all actives have a fitted effect of over 60% in size
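Stable NPC1-promoter luciferase Huh7 line; cpd (DMSO) 24 h, 37 °C, 5% CO2; Amplite luciferase reagent 10 min RT; luminescence readout. qHTS format.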
ELG1 genotox: inducers of genotoxicity in HEK293T ELG1-luciferase cells | HEK293T ELG1-luciferase reporter, luminescence, 16 h | Potency, µM (highest dose often 46 µM), most hits filed as activators | 330,000 compounds, 1.3% hits | AID 504466; further: nearly all actives have a fitted effect of over 60% in size
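After overnight (16 hr) compound treatment at 37 °C, ELG1-luciferase HEK293T cells were lysed with ONE-Glo; luminescence quantified 30 min later at room temperature.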
A number is an active result. Rows were chosen to be rich in hits. Some 7.5% of all compounds tested hit in one or more screens of this group. The call rests on the fitted dose curve; in most records, active means well fitted curve in the direction sought with a large enough effect; inconclusive means small, poorly fitted or top-dose-only effect, or another doubt; inactive means no such curve, though single readings can be large; an effect the other way counts as inactive or inconclusive.

For CCc1ccccc1NC(=O)C1=C(C)C(=O)OC12CCCCCC2 the results were FLuc counter inactive.
Screening COC(=O)c1ccccc1NCC(=O)c1ccc(OC)cc1 returned Rab9 prom act inactive, FLuc counter inconclusive, NPC1 promoter act inconclusive and ELG1 genotox inactive.
`Cn1cc(Br)c(C(=O)Nc2sc3c(c2C(N)=O)CCC3)n1` gave Rab9 prom act inactive, SMN2 splice enh inactive, KinaseGlo FLuc inactive, FLuc counter 10.7µM, NPC1 promoter act inactive and ELG1 genotox inactive.
`N#Cc1ccccc1NC(=O)COc1ccc2c(c1)OCO2` gave Rab9 prom act 3.55µM, FLuc counter 21.3µM, NPC1 promoter act 3.98µM and ELG1 genotox inconclusive.
CC1CCN(C(=S)Nc2ccc(SC(F)F)cc2)CC1 was read as Rab9 prom act inactive, SMN2 splice enh 22.4µM, KinaseGlo FLuc inactive, FLuc counter 1.07µM, NPC1 promoter act inconclusive and ELG1 genotox inactive.
For CC(=O)c1sc(NC(=O)c2ccc(F)c(S(=O)(=O)N3CCOCC3)c2)nc1C the results were Rab9 prom act inactive, FLuc counter 19µM, NPC1 promoter act inactive and ELG1 genotox inactive.
Cc1ccc2nc(C)cc(SCC(=O)N/N=C/c3ccco3)c2c1 was read as Rab9 prom act inactive, FLuc counter inactive, NPC1 promoter act inactive and ELG1 genotox inactive.
For CCOC(=O)c1ccc2c(c1)N(Cc1cccc(C(F)(F)F)c1)C(=O)c1ccccc1S2(=O)=O the results were FLuc counter inactive.
`CCCCN1C(C)=CC(=C2C(=O)c3ccccc3C2=O)C=C1C` gave Rab9 prom act 0.398µM, SMN2 splice enh inactive, KinaseGlo FLuc inconclusive, FLuc counter 1.51µM, NPC1 promoter act 0.501µM and ELG1 genotox 0.82µM.
For Cc1ccc(-c2c3c(nc4sc(C(N)=O)c(N)c24)CCC3)cc1 the results were Rab9 prom act inconclusive, SMN2 splice enh inactive, KinaseGlo FLuc inactive, FLuc counter 16.9µM, NPC1 promoter act inactive and ELG1 genotox inactive.
CCCc1cc(=O)n2[nH]c(-c3ccc(C)cc3)cc2n1 was read as Rab9 prom act 4µM, SMN2 splice enh 13µM, KinaseGlo FLuc inactive, FLuc counter 9.5µM, NPC1 promoter act 4µM and ELG1 genotox inconclusive.
CCN=c1scc(C)n1/N=C/c1cc(Br)c(O)c(Br)c1 was read as Rab9 prom act inactive, SMN2 splice enh inconclusive, KinaseGlo FLuc inactive, FLuc counter 19µM, NPC1 promoter act inactive and ELG1 genotox inactive.
`C(=N\n1cnnc1)/c1ccc(OCc2cccc3ccccc23)cc1` gave Rab9 prom act inconclusive, SMN2 splice enh 14.1µM, KinaseGlo FLuc inactive, FLuc counter inconclusive, NPC1 promoter act inconclusive and ELG1 genotox inconclusive.
NC(=O)C(C(=O)/C=C/c1ccc(Cl)cc1)=C1SCCS1 was read as Rab9 prom act inactive, FLuc counter inconclusive, NPC1 promoter act inactive and ELG1 genotox inactive.
c1ccc(-c2csc(N3CCSCC3)n2)cc1 was read as Rab9 prom act inconclusive, SMN2 splice enh inactive, KinaseGlo FLuc inactive, FLuc counter 24µM, NPC1 promoter act inactive and ELG1 genotox inactive.
For O=C(CCN1C(=O)c2ccccc2C1=O)NCCC1=CCCCC1 the results were Rab9 prom act 2.5µM, SMN2 splice enh inactive, KinaseGlo FLuc inactive, FLuc counter 21µM, NPC1 promoter act inconclusive and ELG1 genotox inactive.
Screening CCCOc1ccc(CNC(=O)C2CCCN(c3nc4c(C)cc(C)cc4s3)C2)cc1 (stereo unspecified) returned SMN2 splice enh inactive and FLuc counter inactive.
`Nc1cccc(B(O)O)c1` gave SMN2 splice enh inactive and KinaseGlo FLuc inactive.
For CC(C)C(=O)Nc1ccc2nc(SCCOc3ccccc3)sc2c1 the results were FLuc counter inactive.
For O=C(/C=C/c1ccco1)Nc1cccc2cccnc12 the results were Rab9 prom act inactive, SMN2 splice enh inconclusive, KinaseGlo FLuc inactive, FLuc counter 15µM, NPC1 promoter act inactive and ELG1 genotox inconclusive.
Screening Cc1nnc2ccc(-c3ccc(NC(=O)Cc4cccs4)cc3)nn12 returned Rab9 prom act inactive, FLuc counter inactive, NPC1 promoter act inactive and ELG1 genotox inconclusive.
`Nc1nc(CCl)nc(Nc2ccc3ccccc3c2)n1` gave Rab9 prom act inactive, FLuc counter 3µM, NPC1 promoter act inactive and ELG1 genotox inactive.
Screening COc1ccc(C(=O)Nc2nnc(S(=O)(=O)N3CCCCCC3)s2)cc1OC returned Rab9 prom act inactive, FLuc counter inconclusive, NPC1 promoter act inactive and ELG1 genotox inactive.
CCCn1nc(NC(=O)c2cccc(Cl)c2)c2cc3cccc(C)c3nc21 was read as SMN2 splice enh inactive and FLuc counter inactive.
For c1ccc(CSCc2ccccc2)cc1 the results were Rab9 prom act inactive, SMN2 splice enh inactive, FLuc counter inactive, NPC1 promoter act inactive and ELG1 genotox inactive.
For CCC1CN(C(=O)N2CCC(C(=O)NCCC3=CCCCC3)CC2)c2ccccc2O1 (stereo unspecified) the results were FLuc counter inactive.
COc1cccc(/C=c2\sc3nc(-c4cccs4)nn3c2=O)c1OC was read as Rab9 prom act inactive, SMN2 splice enh inactive, KinaseGlo FLuc inactive, FLuc counter 8.5µM, NPC1 promoter act inactive and ELG1 genotox inactive.
`Cc1cccc(NC(=O)c2ccc3c(=O)n4c(nc3c2)CCCCC4)n1` gave Rab9 prom act 0.5µM, FLuc counter 4.8µM, NPC1 promoter act 1.3µM and ELG1 genotox inconclusive.
`O=C(NCCc1ccccc1)c1ccc(Cl)nc1` gave Rab9 prom act 2µM, SMN2 splice enh 11µM, KinaseGlo FLuc inactive, FLuc counter 12µM, NPC1 promoter act 4µM and ELG1 genotox inconclusive.
Screening COc1ccccc1C(=O)NC(=S)N1CCCc2ccccc21 returned Rab9 prom act inactive, SMN2 splice enh inactive, KinaseGlo FLuc inactive, FLuc counter 21.3µM, NPC1 promoter act inactive and ELG1 genotox inactive.
Cc1ccc(O)c(NC(=O)c2cc([N+](=O)[O-])ccc2Cl)c1 was read as Rab9 prom act inactive, SMN2 splice enh inactive, KinaseGlo FLuc inactive, FLuc counter inactive, NPC1 promoter act inactive and ELG1 genotox inactive.
Screening Cc1cccc(NC(=O)Nc2ccc(C#N)cc2)n1 returned Rab9 prom act inactive, SMN2 splice enh 11.2µM, KinaseGlo FLuc inactive, FLuc counter inactive, NPC1 promoter act inactive and ELG1 genotox inactive.
Screening O=C(N/N=C/c1sc2ccccc2c1O)c1ccccc1 returned Rab9 prom act inactive, SMN2 splice enh inactive, KinaseGlo FLuc inactive, FLuc counter 17µM, NPC1 promoter act inactive and ELG1 genotox inconclusive.
COc1ccccc1OCC(=O)NCCSCc1ccccc1Cl was read as Rab9 prom act inactive, SMN2 splice enh inactive, KinaseGlo FLuc inactive, FLuc counter inactive, NPC1 promoter act inactive and ELG1 genotox inactive.

Source: PubChem
